From PubChem BioAssay (NCI)
The panel holds about 79,000 compounds, 15% with a hit somewhere; the sample as a whole holds those more often. A number with no mark means an inactive call. Active and inactive are the calls of the source. Rule as the data show it: active = growth inhibition above about 70%; inactive = the rest.

Test: NCI Yeast Anticancer Drug Screen. Data for the mlh1 rad18 strain (AID 175)
Conditions: S. cerevisiae mlh1 rad18 strain growth inhibition, hits give high values
Method: Growth inhibition of yeast strains with defined genetic alterations is measured as a screen for potential anti-cancer activity. Selected strains with alterations in DNA damage repair or cell cycle control were exposed to compounds and growth inhibition was measured relative to vehicle treated controls. The strain used in this assay is mlh1 rad18

[1] = at 5.0 µM (retest, dose inferred, filed as 0.5)
[2] = at 50.0 µM (retest, dose inferred, filed as 5.0)

Row | SMILES | growth inhibition [1] | growth inhibition [2] | growth inhibition (at 50.0 µM)
1 | N=C(N)SCc1nc(-c2ccc(Cl)cc2)no1 | -10% | 64% | 84.9% (active)
2 | O=C(O)c1ccc2cc3ccccc3cc2c1 | -24% | 58% | 54.1%
3 | COc1cc2c(cc1OC)-c1nc(Nc3ccccc3)sc1CC2 | -4% | 95% (active) | 93% (active)
4 | O=C1SC(c2ccccc2)=S=C1c1ccccc1 | 33% | 38% | -25.4%
5 | CC(C)(C)C(=O)CC(=O)C(F)(F)C(F)(F)C(F)(F)F.[Ag] | 98% (active) | 98% (active) | 88.4% (active)
6 | C1=Nc2ccccc2C=Nc2ccccc2C=Nc2ccccc2C=Nc2ccccc21.[Cl-].[Pt+2] | 63% | 97% (active) | 81.4% (active)
7 | Nc1ccc(O)c(=O)cc1 | -2% | 15% | 59.9%
8 | OCc1ccc2c(c1)CC1(C2)Cc2cc3c(cc2C1O)CCC3 (configuration not stated) | 20% | 57% | 71% (active)
9 | COc1cc(C2OC(=O)c3ccccc3S2)ccc1O (configuration not stated) | 13% | 98% (active) | 99.5% (active)
10 | COc1ccc(C(=O)Cn2c(C(C)=O)nc3ccccc32)cc1 | 28% | 52% | -43.2%
11 | COC(=O)C1C(C(=O)OC)C2(OC(c3ccc(Cl)cc3)=CC2=O)C12OC(c1ccc(Cl)cc1)=CC2=O (configuration not stated) | 13% | 98% (active) | 87.2% (active)
12 | N/N=C(/N)SCCCCCCCCCCS/C(N)=N/N | -8% | 39% | 79.8% (active)
13 | Cc1cc2nc(CC(=O)c3ccc4ccccc4c3)c(=O)[nH]c2cc1C | -16% | -28% | 96.7% (active)
14 | COc1ccc(C(C)c2cc3c(cc2OC/C(C)=N/NC(N)=O)OCO3)cc1 (configuration not stated) | 61% | 96% (active) | 90.3% (active)
